# Experimental data published in PubChem BioAssay (NCI).
# The panel holds about 79,000 compounds, 15% with a hit somewhere; the sample as a whole holds those more often. A number with no mark means an inactive call. Calls of active or inactive are those of the source. Cut-off read from the data, not from the text of the source: active = growth inhibition above about 70%; inactive = the rest.
# Experiment: NCI Yeast Anticancer Drug Screen. Data for the mec2-1 strain (AID 157)
# Conditions: S. cerevisiae mec2-1 strain, at 50.0 µM, stronger effect = higher value
# Method in brief: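 mec2-1 yeast strain, carrying an alteration in DNA damage repair or cell cycle control, was exposed to compounds; growth inhibition was measured relative to vehicle-treated controls.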
row,Structure (SMILES),growth inhibition
1,Cc1ccc2nc(N)nnc2c1,-34.1%
2,CC(CC(CCC(=O)O)(c1ccccc1)c1ccccc1)N(C)C (centres undefined),-4.7%
3,CCOC(=O)c1ccc(Nc2sc(C(=O)c3ccc(Br)cc3)c(N)c2C#N)cc1,-23.6%
4,CCCCNc1ccc(-c2ccc(NCCCC)cc2)cc1,4.3%
5,O=C(CCl)Nc1ccccc1SCc1cc(Cl)cc2c1OCOC2,-16.4%
6,NC(CSSCC(N)C(=O)O)C(=O)O (centres undefined),-20%
7,C=CCNC(=S)N/C=C(/C(=O)c1ccccc1)c1ccccc1,-23.8%
8,COC1C(=O)CCC2(CO2)C1(O)C1(C)OC1CCC(C)C (centres undefined),-42.4%
9,O=C(O)C1CSC(c2ccccc2)N1 (centres undefined),-12.8%
10,CN(C)CCOC(=O)Nc1ccc(Cc2ccc(NC(=O)OCCN(C)C)cc2)cc1,-25.2%
11,CCCCN(C(=O)CC)c1ccccc1,-29.8%
12,C=CCN1CCCC1=O,10.6%
13,CC(=O)NC(CCc1ccc(Cl)c(Cl)c1)c1cccc(O)c(=O)c1 (centres undefined),92% (active)
14,CC(=O)N(C(C)=O)c1ccc(C)cc1,-18.9%
15,CCNCC(C)(C)O,-3.8%
16,Cc1onc(-c2ccccc2Cl)c1C(=O)Cl,-41.3%
17,O=C(OCc1ccccc1)n1nnc2ccccc21,-4.05%
18,CC(CCC#N)(CCC#N)C(=O)c1ccccc1,25.7%
19,COc1ccc(NNS(=O)(=O)O)cc1,4.7%

row,Structure (SMILES),growth inhibition
1,COc1cccc(C(=O)O)c1OC,14.4%
2,CCOC(=O)C(COS(C)(=O)=O)(COS(C)(=O)=O)C(=O)OCC,-22.9%
3,CC1CC2C3CCC4=CC(=O)CCC4(C)C3CCC2(C)C1(O)C(=O)CO (centres undefined),-0.8%
4,COC(=O)C1=C(C)C(=O)CC1,-1.5%
5,O=C(Nc1ccc([N+](=O)[O-])cc1)C(=O)Nc1ccc([N+](=O)[O-])cc1,-24.2%
6,C=CC(=O)OC1CCC(C(C)(C)CC)CC1 (centres undefined),14.1%
7,CCOC(=O)C(=O)CC(=O)c1ccccc1,8.05%
8,O=c1nc(Nc2cccc(Cl)c2)oc2cc(Cl)oc(=O)c12,26%
9,N#CC1(O)CCCCC1,10.6%
10,CCOC(=O)c1ccc(NC(=O)Nc2nccs2)cc1,-10.8%
11,O=C(O)c1ccc(OCc2ccccc2)cc1,11.2%
12,CC(=O)C1C(=O)C(=O)N(c2cccc([N+](=O)[O-])c2)C1=O (centres undefined),-23.9%
13,Cc1cc(C(=O)NN)c(C#N)c(=O)[nH]1,-5.55%
14,CCC(C)c1c(N)n(S(=O)(=O)c2ccc(C)cc2)oc1=O (centres undefined),6.8%
15,O=c1cc(C(F)(F)F)[nH]c(=S)[nH]1,-5.05%
16,OCCc1ccc(Cl)cc1,8.15%
17,CCCOCc1cn[nH]n1,5.25%
18,Cc1cc(NC(=O)c2ccccc2)c(Cl)cc1N,-33.9%

# Experiment: NCI Yeast Anticancer Drug Screen. Data for the sgs1 mgt1 strain (AID 161);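 note: 0% = growth of cultures given vehicle only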
# Conditions: S. cerevisiae sgs1 mgt1 strain, at 50.0 µM, stronger effect = higher value
# Method in brief: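 Percent growth inhibition was derived by comparing compound-exposed mutant yeast with vehicle-exposed cultures. The strain carries alterations in DNA damage repair.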
row,Structure (SMILES),growth inhibition
1,Cc1ccc2nc(N)nnc2c1,3.9%
2,CC(CC(CCC(=O)O)(c1ccccc1)c1ccccc1)N(C)C (centres undefined),9.45%
3,CCOC(=O)c1ccc(Nc2sc(C(=O)c3ccc(Br)cc3)c(N)c2C#N)cc1,12.6%
4,CCCCNc1ccc(-c2ccc(NCCCC)cc2)cc1,-3.8%
5,O=C(CCl)Nc1ccccc1SCc1cc(Cl)cc2c1OCOC2,21.6%
6,NC(CSSCC(N)C(=O)O)C(=O)O (centres undefined),1.35%
7,C=CCNC(=S)N/C=C(/C(=O)c1ccccc1)c1ccccc1,-45.2%
8,COC1C(=O)CCC2(CO2)C1(O)C1(C)OC1CCC(C)C (centres undefined),-18.5%
9,O=C(O)C1CSC(c2ccccc2)N1 (centres undefined),-4.35%
10,CN(C)CCOC(=O)Nc1ccc(Cc2ccc(NC(=O)OCCN(C)C)cc2)cc1,-1.75%
11,CCCCN(C(=O)CC)c1ccccc1,9.5%
12,C=CCN1CCCC1=O,1.5%
13,CC(=O)NC(CCc1ccc(Cl)c(Cl)c1)c1cccc(O)c(=O)c1 (centres undefined),86% (active)
14,CC(=O)N(C(C)=O)c1ccc(C)cc1,-14.7%
15,CCNCC(C)(C)O,5.5%
16,Cc1onc(-c2ccccc2Cl)c1C(=O)Cl,-13.2%
17,O=C(OCc1ccccc1)n1nnc2ccccc21,8.55%
18,CC(CCC#N)(CCC#N)C(=O)c1ccccc1,25.1%
19,COc1ccc(NNS(=O)(=O)O)cc1,21.7%

row,Structure (SMILES),growth inhibition
1,COc1cccc(C(=O)O)c1OC,6.55%
2,CCOC(=O)C(COS(C)(=O)=O)(COS(C)(=O)=O)C(=O)OCC,-21.4%
3,CC1CC2C3CCC4=CC(=O)CCC4(C)C3CCC2(C)C1(O)C(=O)CO (centres undefined),9.1%
4,COC(=O)C1=C(C)C(=O)CC1,11.8%
5,O=C(Nc1ccc([N+](=O)[O-])cc1)C(=O)Nc1ccc([N+](=O)[O-])cc1,11.6%
6,C=CC(=O)OC1CCC(C(C)(C)CC)CC1 (centres undefined),-12.9%
7,CCOC(=O)C(=O)CC(=O)c1ccccc1,-5.75%
8,O=c1nc(Nc2cccc(Cl)c2)oc2cc(Cl)oc(=O)c12,51.8%
9,N#CC1(O)CCCCC1,14.7%
10,CCOC(=O)c1ccc(NC(=O)Nc2nccs2)cc1,29.4%
11,O=C(O)c1ccc(OCc2ccccc2)cc1,38%
12,CC(=O)C1C(=O)C(=O)N(c2cccc([N+](=O)[O-])c2)C1=O (centres undefined),-8.75%
13,Cc1cc(C(=O)NN)c(C#N)c(=O)[nH]1,-2.15%
14,CCC(C)c1c(N)n(S(=O)(=O)c2ccc(C)cc2)oc1=O (centres undefined),6.4%
15,O=c1cc(C(F)(F)F)[nH]c(=S)[nH]1,-15.8%
16,OCCc1ccc(Cl)cc1,9.7%
17,CCCOCc1cn[nH]n1,8.3%
18,Cc1cc(NC(=O)c2ccccc2)c(Cl)cc1N,-11.9%
